We go through 23 compounds from PubChem BioAssay (NCI).

A short description of assay [1]: NCI Yeast Anticancer Drug Screen. Data for the rad50 strain (AID 155).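 Also: 0% = growth of vehicle-only cultures of the same strain.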 The note with it: S. cerevisiae rad50 strain growth inhibition; at 50.0 µM; hits give high values. Summed up:
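Genetically altered yeast (DNA repair pathway); compound treatment; growth inhibition vs vehicle ctrl.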

Assay [2] in a line: NCI Yeast Anticancer Drug Screen. Data for the mec2-1 strain (AID 157). Conditions: S. cerevisiae mec2-1 strain, at 50.0 µM, hits give high values. Summed up:
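Strain: mec2-1 (DNA repair/cell cycle alteration). Compound exposure, then growth measured; inhibition expressed relative to vehicle.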

Assay [3] in a line: NCI Yeast Anticancer Drug Screen. Data for the sgs1 mgt1 strain (AID 161).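 Also: 0% = growth of cultures given vehicle only.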 Conditions: S. cerevisiae sgs1 mgt1 strain, at 50.0 µM, hits give high values. The method, boiled down: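 Read-out: growth inhibition vs vehicle controls. Cells: mutant yeast strain deficient in DNA damage repair.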
Assay [4] in a line: NCI Yeast Anticancer Drug Screen. Data for the cln2 rad14 strain (AID 165).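 Also: 0% = growth equal to vehicle treated cultures.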 Conditions: S. cerevisiae cln2 rad14 strain, at 50.0 µM, hits give high values. Summed up: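 Compounds are applied to the cln2 rad14 yeast strain, and growth is then compared with that of vehicle-treated cultures to give inhibition.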
Assay [5] can be described thus: NCI Yeast Anticancer Drug Screen. Data for the mlh1 rad18 strain (AID 175). Conditions: S. cerevisiae mlh1 rad18 strain growth inhibition; at 50.0 µM; hits give high values. Summed up:
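Read-out is yeast growth inhibition, calculated against vehicle-only controls. The compound was applied to a strain engineered with DNA damage repair alterations.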

Assay [6] is described as follows: NCI Yeast Anticancer Drug Screen. Data for the bub3 strain (AID 167). Conditions: S. cerevisiae bub3 mutant strain, at 50.0 µM, hits give high values. The method, boiled down: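 Yeast carrying a defined mutation is treated with each compound, and growth is compared with that of vehicle-exposed cells to give inhibition.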

This is part of a sample that, as a whole, favours compounds with a hit. Of some 79,000 tested, about 15% had one in any assay. Unmarked numbers belong to inactive results. The source made the active and inactive calls. Rule as the data show it: active = growth inhibition above about 70%; inactive = the rest.

In the case of `CC(C(=O)O)c1ccc(-n2nnc3c(=O)[nH][nH]c(=O)c32)cc1` (stereo unspecified), the growth inhibition is -16.2% in assay [1]; -8.4% in assay [2]; -12.6% in assay [3]; -17.3% in assay [4]; -5.7% in assay [5].

As to `CCOC(=O)/C(F)=C/c1cccc(C)c1`, the growth inhibition in assay [1] is -5.05%; in assay [2], -23%; in assay [3] it was -17.9%; in assay [4], -4.7%; in assay [5], -3.1%.

In the case of `C/C(=N\N=C(/C)c1ccc(C)cc1)c1ccc(C)cc1`, the growth inhibition is 10.7% in assay [1]; -30.3% in assay [2]; 20.1% in assay [3]; 6.1% in assay [4]; 3.7% in assay [5].

Take `O=C(c1ccccc1)C1Nc2ccc(Cl)cc2C2C=CCC12` (stereo unspecified): the growth inhibition is -1.2% in assay [1]; -7.75% in assay [2]; 6.4% in assay [3]; -7.95% in assay [4]; 14.8% in assay [5].

On to `CCCC(=O)OCCOc1ccccc1`, for which the growth inhibition was 18.1% in assay [1]; 2.3% in assay [2]; 11% in assay [3]; 7.2% in assay [4]; 0.8% in assay [6]; 2.5% in assay [5].

On to `COc1cc(C(=O)N2C[C@H](O)C[C@H]2C(=O)O)cc(OC)c1OC`, for which the growth inhibition in assay [1] was -18.4%; in assay [2], -15.9%; in assay [3], -32.8%; in assay [4], -5.75%; in assay [5], -9.85%.

With `O=C1NC(O)c2cccc(F)c2O1` (stereo unspecified), the growth inhibition in assay [1] was 20.4%; in assay [2], 6.3%; in assay [3] it was 43.4%; in assay [4], 31.5%; in assay [5], 58.9%.

As to `COc1cc(C(=O)Nc2cccc3ccccc23)c(Br)c(OC)c1OC`, the growth inhibition is 19.3% in assay [1]; 17.3% in assay [2]; 39.5% in assay [3]; 26.9% in assay [4]; 32.7% in assay [5].

With `CC(C)CCCC(C)C1CCC2C3C(O)CC4CCCCC4(C)C3CCC12C` (stereo unspecified), the growth inhibition in assay [1] was 96.7% (active); in assay [2] it was 97.8% (active); in assay [3], 98% (active); in assay [4] it was 95.2% (active); in assay [5], 97.9% (active).

With `Cc1ccccc1-c1nnc(-c2ccc3ccccc3c2)o1`, the growth inhibition in assay [1] is 7.3%; in assay [2] it was -4.25%; in assay [3], -4.65%; in assay [4], -36.5%; in assay [5] it was -1.05%.

On to `Cc1c(CN2CCOCC2)c(CN2CCOCC2)c(C)n1-c1ccc(Cl)cn1`, for which the growth inhibition was -31.1% in assay [1]; 7.9% in assay [2]; -23.1% in assay [3]; -6.85% in assay [4]; 7.55% in assay [5].

For the compound `CC(C)CNC(=S)N/N=C/c1ccc(C(C)C)cc1`, the growth inhibition in assay [1] was -19.6%; in assay [2], -13.4%; in assay [3] it was -8.4%; in assay [4], -46.2%; in assay [5] it was -28.1%.

`O=C(Nc1ccccc1)C1CC=C2CCC3OC(=O)C1C23` (stereo unspecified): the growth inhibition was -11.4% in assay [1]; -16.7% in assay [2]; -23.4% in assay [3]; -16% in assay [4]; -18.1% in assay [5].

Turning to `COc1cc(O)c2c(c1)C(=O)c1cc3c(c(O)c1C2=O)C(O)C(OC)C(C)(O)C3O` (stereo unspecified), the growth inhibition in assay [1] is 72.5% (active); in assay [2], 54.3%; in assay [3], 72% (active); in assay [4] it was 42.6%; in assay [5], 68.2%.

As to `COC(=O)CCC(CCC(=O)O)([N+](=O)[O-])[N+](=O)[O-]`, the growth inhibition was 2.05% in assay [1]; -5.65% in assay [2]; -6.3% in assay [3]; -36.4% in assay [4]; -11.8% in assay [5].

Consider `COc1cc(NS(=O)(=O)c2ccc(C)cc2)c2c(c1N)C(=O)c1ccccc1C2=O`, for which the growth inhibition is -3.4% in assay [1]; -8.15% in assay [2]; -4.1% in assay [3]; 5.35% in assay [4]; -1.05% in assay [5].

As to `Cc1ccc(-c2c(C#N)c(-c3ccc([N+](=O)[O-])cc3)c(C#N)c(=O)n2NS(=O)(=O)c2ccccc2)cc1`, the growth inhibition was 23.1% in assay [1]; 16.8% in assay [2]; 24.5% in assay [3]; 27.4% in assay [4]; 0.8% in assay [5].

For `O=C(O)C1CCN(C(=O)Cc2ccccc2)CC1`, the growth inhibition in assay [1] is -12.5%; in assay [2], -1.95%; in assay [4] it was -5.6%; in assay [6] it was 0.05%; in assay [5], -14.7%.

On to `COC(=O)C1(CC(=O)C(c2ccccc2)c2ccccc2)NC(=S)NC(=O)C1C#N` (stereo unspecified), for which the growth inhibition was 5.6% in assay [1]; 4.65% in assay [2]; -2.7% in assay [4]; 0.55% in assay [6]; -8.9% in assay [5].

On to `CCCOC(=O)Nc1cccc2ccccc12`, for which the growth inhibition in assay [1] was 0.65%; in assay [2] it was -9.3%; in assay [4], -62.4%; in assay [6] it was -21.8%; in assay [5], -17.2%.

As for `COC(=O)CC1NC(=O)[C@]1(C)[C@H](C)O` (stereo partly specified), the growth inhibition was -37.1% in assay [1]; -16.2% in assay [2]; -14.3% in assay [4]; -48.4% in assay [6]; -48.9% in assay [5].

Turning to `COc1ccc(/C=C2/SC(=S)NC2=O)cc1S(=O)(=O)O`, the growth inhibition is 2.25% in assay [1]; -6.15% in assay [2]; -10.8% in assay [4]; 9.95% in assay [6]; -1.15% in assay [5].

With `CCCn1c(SCC)c2ccccc2c1-c1nc(F)nc(F)n1`, the growth inhibition in assay [1] is -11.8%; in assay [2], -21.8%; in assay [4] it was 18.9%; in assay [6] it was -20.7%; in assay [5] it was 4.1%.
